Bioassay records: PubChem, Broad Institute
Tgondii IFNg = inhibitors of Toxoplasma gondii growth with IFN-gamma; Toxoplasma gondii growth in IFN-gamma-treated host cells; active compounds read low; activity change, negative = inhibition, % (no concentration beside the values); hit rate 3.8% among 69,000; in the data active means activity change below about -70%, passing the limit was not always enough;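 further: host cells are HeLa cells infected with Toxoplasma gondii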
* = called active by the depositor; ! = a repeat was not active. The sample as a whole holds a higher share of hits than the screen did.

SMILES	Tgondii IFNg
COc1ncc(C2(O)CCN(S(=O)(=O)c3ccc(C)cc3)CC2)c(OC)n1	-45
COc1cc(-c2ccc(=O)[nH]n2)ccc1OC(F)F	-87*
Cc1ccc(S(=O)(=O)NCCc2csc(-c3ccc(F)cc3)n2)cc1	-38
CN1CCc2[nH]nc(C(=O)N3CCN4CCN(C)CC4C3)c2C1 (configuration not stated)	6
O=C1NCCN(Cc2ccccc2)C12CCN(S(=O)(=O)c1ccc(F)cc1)CC2	-10
COc1ccc(NC(=O)CCN2CCc3ccccc3C2)c(OC)c1	30
C[C@H]1O[C@@H](O[C@H]2[C@@H](O)C[C@H](O[C@H]3[C@@H](O)C[C@H](O[C@H]4CC[C@]5(C)C6CC[C@]7(C)[C@@H](C8=CC(=O)OC8)CC[C@]7(O)C6CC[C@@H]5C4)O[C@@H]3C)O[C@@H]2C)C[C@H](O)[C@@H]1O (some centres not stated)	-80*!
COc1ccc(C(=O)NCCc2csc(-c3cccc(F)c3)n2)cc1	7
CCCc1c(C(=O)OCC)cnn1-c1ncc(C(=O)OC)c(C(F)(F)F)n1	-19
CCC(=O)Nc1ccc(OCC(=O)N2CC=CC2CC)cc1 (configuration not stated)	-2
Cn1cc(C(CNS(=O)(=O)c2cnc[nH]2)c2cccnc2)c2ccccc21 (configuration not stated)	-29
O=C(C[C@@H]1CC[C@H](NC(=O)Nc2ccc(C(F)(F)F)cc2)[C@@H](CO)O1)NCc1cccc(F)c1	-53
O=C(CCC1CCCN(C(=O)Cc2ccccc2F)C1)N1CCN(c2ccccn2)CC1 (configuration not stated)	0
CCCCNC(=O)N1CCc2nc(-c3cnn(C)c3)nc(NC(C)C)c2C1	-11
O=S(=O)(Cc1ccccc1)N1CC2CN(Cc3cccc(Cl)c3)CC2C1 (configuration not stated)	-21
CCn1c(-c2cc(NC(=O)c3cncc(Br)c3)n[nH]2)cc2cc(OC)ccc21	37
Cc1ccc(CNC(=O)Cn2ncc3c(N4CCN(c5ccccn5)CC4)ncnc32)cc1	-97*
CCc1nnc(NC(=O)CSc2nc3cccnc3n2Cc2ccccc2)s1	-83*
COc1cc(-c2coc3cc(OCc4ccccc4)c(OC)c(O)c3c2=O)cc(O)c1OC	-86*
COc1ccccc1C(=O)NCCc1sc(-c2ccc(F)cc2)nc1C	-107*
O=C(NC1CCCCCCC1)C1CC(=O)N(CCc2c[nH]c3ccc(Cl)cc23)C1 (configuration not stated)	-92*
O=C(Nc1ccc(Cl)c(Cl)c1Cl)NC1CCSC1 (configuration not stated)	-75*
COc1ccc(OC)c(NC(=O)COc2nc(C)nc3ccccc23)c1	15
Cc1oc(-c2ccc(C(=O)NCCC3=CCCCC3)cc2)nc1CN1CCN(c2ccccc2)CC1	-50
CCC(C(=O)N1CCC2(CC1)Nc1ccc(Cl)cc1-n1cccc12)c1ccccc1 (configuration not stated)	-128*
SMILES	Tgondii IFNg
O=C(CSc1nc2ccccc2n1Cc1ccccc1)Nc1ccccn1	-6
CN1c2ccsc2-c2nc(SCc3ccc(Cl)cc3)ncc2S1(=O)=O	-85*
CC(C)Oc1ccc(C(=O)Nc2ccc(S(=O)(=O)Nc3ncccn3)cc2)cc1	-29
CC(C)CN1CC(C(=O)NC2CCC(n3cnnc3)CC2)CC1=O (configuration not stated)	1
COc1ccc(-c2nc(C(=O)NC(C)CN3CCOCC3)cs2)cc1 (configuration not stated)	26
CCCCc1ncc(-c2nccn2CCc2c(C)n[nH]c2C)[nH]1	38
NCC1Cc2cc(-c3nc4ccccc4s3)cc(Cl)c2O1 (configuration not stated)	46
CCN1C(=O)N(Cc2cccc(OC)c2)C(=O)C12CCN(Cc1cc3ccccc3s1)CC2	-90*
Cc1ccc(C(=O)Nc2ccc(-n3nc(C(F)(F)F)cc3-c3cccs3)cc2)cc1	69
CN1C(=O)CCC12CCCN(S(=O)(=O)c1cccs1)CC2 (configuration not stated)	-23
O=C(Cn1ncc2ccccc2c1=O)N1CC[C@@H](c2ccccc2)[C@H](O)C1	-4
O=c1[nH]c2ccccc2c(O)c1-c1nc(-c2cccc(Br)c2)no1	11
Cc1ccc2[nH]c(-c3nc(CCN(C)C(=O)c4cncc(Br)c4)no3)cc2c1	179
CC(=O)NC1CCN(Cc2cccc(C(=O)Nc3cc(C)cc(C)n3)c2)C1 (configuration not stated)	-11
C[C@H](CO)N1C[C@H](C)[C@H](CN(C)S(=O)(=O)c2ccccc2)OCCCC[C@H](C)Oc2ccc(NC(=O)Nc3ccc4c(c3)OCO4)cc2C1=O	108
CCC1(O)CC2CN(CCc3c([nH]c4ccccc34)C(C(=O)OC)(c3cc4c(cc3OC)N(C)C3C(O)(C(=O)OC)C(C(=O)OC)C5(CC)C=CCN6CCC43C65)C2)C1 (configuration not stated)	-86*
CCOC(=O)c1cccc(NC(=O)Nc2ccc(-c3nc(-c4ccccc4)co3)cc2)c1	24
COc1ccc(C[C@H]2CNCC[C@H]2OCC(=O)N2CCCC2)cc1	34
COc1ccc(Cc2nn3c(C(=O)c4cccs4)nn(-c4ccccc4)c3nc2=O)cc1	-94*
Cc1ccc(NC(=O)c2c(O)c3cccnc3[nH]c2=O)cc1	59
COc1ccc(CN(CC(C)C)C(=O)c2ccoc2)cc1	1
COc1ccccc1C(=O)Nc1ccc(-c2nc(-c3ccc(C)cc3C)co2)cc1	-70
Cc1nc2c(c(N3CCC4(CC3)Nc3ccccc3NC4=O)n1)CNC2	62
CCn1cc(-c2cc(C(=O)NCCc3nc(C(C)(C)C)cs3)no2)cn1	-22
COC(=O)[C@@H]1CCCN1C(c1ccccc1)(c1ccccc1)c1ccccc1	-49
CCCc1ncc(-c2ccc(OCC)c(OCC)c2)[nH]1	-4
COCCn1ccnc1C1CC(=O)Nc2cc(O)c(C)cc21 (configuration not stated)	-1
CN1CCN([C@@H]2CCN(c3ncnc4c3CCC4)C[C@H]2O)CC1	-7
